Activity calls are given as the source filed them. The calls were made as follows: active = hit-call score of the fitted dose curve at least 0.9, where 1 is the maximum; inactive = score below 0.9.
Experiment: APR_HepG2_MicrotubuleCSK_72hr: Apredica 72-hour HepG2 Assay for Microtubule CSK Stabilty (AID 2282919)
Conditions: HepG2 microtubule cytoskeleton, high-content imaging, actives raise or lower the signal
Method: APR_HepG2_72hr is a cell-based, multiplexed-readout assay that uses HepG2, a human liver cell line, with measurements taken at 72 hours after chemical dosing in a 384-well plate.APR_HepG2_MicrotubuleCSK_72hr is one of 10 assay component(s) measured or calculated from the APR_HepG2_72hr assay. It is designed to make measurements of protein conformation, a form of conformation reporter, as detected with fluorescence intensity signals by HCS Fluorescent Imaging technology.Data from the assay component APR_HepG2_MicrotubuleCSK_72hr was analyzed into 1 assay endpoint. This assay endpoint, APR_HepG2_MicrotubuleCSK_72hr, was analyzed with bidirectional fitting relative to DMSO as the negative control and baseline of activity. Using a type of conformation reporter, measures of protein for gain or loss-of-signal activity can be used to understand the signaling at the cellular-level. Furthermore, this assay endpoint can be referred to as a primary readout, because this assay has produced multiple assay endpoints where this one serves a signaling function. To generalize the intended target to other relatable targets, this assay endpoint is annotated to the cell morphology intended target family, where the subfamily is cell conformation.
Cells were treated with dimethyl sulfoxide (DMSO) as a solvent control at a final concentration of 0.5% v/v or with compounds in DMSO with a resulting final DMSO concentration of 0.5% v/v. Compound treatment was done at concentrations of 0.39, 0.78, 1.56, 3.12, 6.24, 12.5, 25, 50, 100, and 200 uM in duplicate on each plate. Cells were treated with compounds for 1, 24, or 72 hr. Carbonyl […] m-chloro-phenylhydrazone (CCCP) and taxol were used as positive controls for mitochondrial function and cytoskeletal stability, respectively; DMSO served as the negative control for this experiment. Cells were fixed by the direct addition of 50 uL formaldehyde in Hank's Balanced Salt Solution (HBSS) to a final concentration of 3.7%. After incubation in the fixation medium for 30 min at room temperature (293-298 K), cells were rinsed twice with HBSS and treated with cell permeabilization buffer (16 uL of 0.5% Triton X-100) for 10 min at room temperature (293-298 K) before labeling. For mitochondrial membrane potential and mitochondrial measurements, pre-fixed cells were incubated with 50 uL of MitoTracker Red CMXRos (Invitrogen) at a concentration of 250 nM for 30 min before fixation. In the remaining cases, post-fixed cells were labeled by incubation with a multiplexed mixture of primary antibodies in HBSS for 60 min at room temperature (293-298 K) to detect immunoreactivity of c-Jun (1:500), phospho-histone H3 (1:100), phospho-histone H2A.x (1:200), p53 (1:400), alpha-tubulin (1:200) and Hoechst 33342 (2 ug/mL). Cells were labeled for multiplexed imaging on two separate plates: a) Hoechst 33342, MitoTracker Red, phospho-histone H3, and alpha-tubulin, and b) Hoechst 33342, phospho-histone H2A.x, and c-Jun. A final rinse with HBSS (50 uL) was performed before analysis. The primary and secondary antibodies for the proteins were phospho-histone H3 (rabbit anti-phospho-histone H3 and FITC-donkey anti-rabbit IgG), phospho-histone H2A.x (mouse anti-phospho-histone H2A.x and FITC-donkey anti-mouse IgG), c-Jun (rabbit anti-phospho-c-Jun and Cy3-donkey anti-rabbit IgG), p53 (sheep anti-p53 and Cy5-donkey anti-sheep IgG), alpha-tubulin (mouse anti-alpha-tubulin and Cy5-donkey anti-mouse IgG). These antibodies are available as the CellCiphr HepG2 assay kit (Millipore).Digital images of each well were captured using a Cellomics ArrayScan VTI (Thermo Scientific Cellomics) (0.8 NA objective, 0.63x optical coupler, and XF-93 filter set) at 20x magnification. The images were acquired using the autofocus feature of the ArrayScan instrument, which entails the following steps. First, the camera focuses on channel 1 (Hoechst 33342), where nuclei are identified. Second, a Z offset of 1 um is used for capturing mitochondria (MitoTracker Red). […]

Compound | AC50 | outcome
NC(=Nc1ccccc1)Nc1ccccc1 | 34 µM (active) | –
OCC(O)CO | – | inactive
O=C1c2c(O)cccc2Cc2cccc(O)c21 | – | inactive
CC(=O)S[C@H](C(=O)N[C@H]1Cc2ccccc2[C@H]2CCC[C@@H](C(=O)O)N2C1=O)C(C)C | – | inactive
O=[Si]=O | – | inactive
CCCCCCC(CCCCCCCCCCC(=O)OCC(COC(C)=O)OC(C)=O)OC(C)=O (stereo not given) | – | inactive
C/C=C/C=C/C(=O)O | – | inactive
O=C(O)CC(O)(CC(=O)O)C(=O)O | – | inactive
CCN(CC)CCOc1ccc(C(=C(Cl)c2ccccc2)c2ccccc2)cc1 | 61.2 µM (active) | –
Nc1nc(=S)c2[nH]cnc2[nH]1 | – | inactive
Cn1cnc2c1c(=O)[nH]c(=O)n2C | – | inactive
CN(C)CCCN1c2ccccc2Sc2ccc(Cl)cc21 | – | inactive
Cc1cc(Cc2ccc(N)c(C)c2)ccc1N | – | inactive
CC(=O)O | – | inactive
CCCCCCCC(=O)OC | – | inactive
CCCC(=O)O | – | inactive
O=C1NC(=O)C(c2ccccc2)(c2ccccc2)N1 | – | inactive
CCC(C)N(C)C(=O)c1cc2ccccc2c(-c2ccccc2Cl)n1 (stereo not given) | – | inactive
c1ccc2occc2c1 | – | inactive
CN(C)C(=O)NC1(c2ccccc2)CCN(CCC[C@]2(c3ccc(Cl)c(Cl)c3)CCCN(C(=O)c3ccccc3)C2)CC1 | – | inactive

Compound | AC50 | outcome
O=C(N[C@@H](c1ccccc1)[C@@H]1CCCCN1)c1cccc(C(F)(F)F)c1Cl | – | inactive
CCCCCCC(C=O)=Cc1ccccc1 | – | inactive
CCCCC(CC)CO (stereo not given) | – | inactive
O=C1O[C@H]([C@H](O)CO)C(O)=C1O | – | inactive
CC(=O)[C@@]1(O)CC[C@H]2[C@@H]3CCC4=CC(=O)CC[C@]4(C)[C@H]3CC[C@@]21C | – | inactive
CC(C)OC(=O)C(C)(C)Oc1ccc(C(=O)c2ccc(Cl)cc2)cc1 | – | inactive
CCCCCCCCCCCCCCOS(=O)(=O)O | – | inactive
O=C1CCCCC1 | – | inactive
CCc1nc(N)nc(N)c1-c1ccc(Cl)cc1 | – | inactive
CCCCCCCCCC[N+](C)(C)[O-] | – | inactive
CN(C)CCCN(C)CCCN(C)C | – | inactive
CO[C@@H]1COCC[C@@H]1N[C@@H]1CC[C@@](C(=O)N2CCc3ncc(C(F)(F)F)cc3C2)(C(C)C)C1 | – | inactive
Cc1cc(SC2=C(O)C[C@@](CCc3ccc(N)cc3)(C(C)C)OC2=O)c(C(C)(C)C)cc1CO | – | inactive
O=C1OC(c2ccc(O)cc2)(c2ccc(O)cc2)c2ccccc21 | 97.3 µM (active) | –
CC(C)NCC(O)c1ccc(O)c(O)c1 (stereo not given) | – | inactive
S=c1[nH]c2ccccc2s1 | – | inactive
C=CCCCCCCCCCCCC | – | inactive
CC(=O)OC1CC(C)OC(C)O1 (stereo not given) | – | inactive
CC(N)=O | – | inactive
COc1ccc(C(=O)Nc2nc3ccccc3c(NCc3ccccc3)c2C#N)cc1 | – | inactive

— PubChem BioAssay (EPA / NIEHS)
